Reference: PubChem BioAssay AID488890 (Southern Research Specialized Biocontainment Screening …, 2010)
Out of some 320,000 compounds screened, about 1,300 (0.41%) were called active. Not shown: some 3% with an inconclusive outcome. The rule behind the calls is not given here. These entries were drawn from the full list. Results with a measured potency or affinity are listed apart.

experiment: growth inhibition of non-replicating M. tuberculosis (AID 488890); conditions: Mycobacterium tuberculosis non-replicating, at 25 µM, stronger effect = higher value;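 note: plate controls were DMSO cells for no effect and high antibiotic wells for full effect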

Compared with `NS(=O)(=O)c1ccc(CCNC(=O)c2cccc(S(=O)(=O)N3CCCC3)c2)cc1`, `O=C(c1ccco1)N1CCN(S(=O)(=O)c2ccc(Cl)cc2)CC1` is lower in inhibition: 17.3% for the first, -7.62% for the second.

First: S=c1[nH]nc(C2CCCCC2)n1/N=C/c1cccc(Br)c1
Second: Cc1ccc(NC(=O)CCC(=O)Nc2nnc(C3CCCCC3)s2)cc1
The inhibition of the first is lower: -5.05% for the first, -1.2% for the second.

First: COCCCNC(=O)Nc1ccc(F)cc1F
Second: CCOCCCNC(=O)c1cc2c(s1)-c1ccccc1SC2
The inhibition of the first is lower: -3.58% for the first, 9.76% for the second.

First: NC(=O)COc1cc2oc(=O)c3c(c2cc1Cl)CCCC3
Second: O=C(O)COc1ccc2c(-c3ccccc3)cc(=O)oc2c1
The inhibition of the first is higher: -1.26% for the first, -4.18% for the second.

First: CCN(CC)C(=O)c1sc(N)c(C(=O)OC(C)C)c1C
Second: CCOC(=O)c1sc(NC(=O)CSc2n[nH]c(C)n2)nc1C
The inhibition of the first is higher: 29.4% for the first, 23.3% for the second.

Going from `O=C(O)C1CC=CCC1C(=O)c1ccccc1` (configuration not stated) to `CCC(CO)N=CC1=C(O)C(C(=O)c2ccccc2)CCC1=O` (configuration not stated), the inhibition rises from -2.95% to 4.93%.

Going from `O=c1cccccc1NN=C1CCCCCC1` to `O=C(COc1ccc(C(=O)c2ccccc2)cc1)NC1CCCCCC1`, the inhibition rises from 15.8% to 55.6%.

First: CC(=C/c1ccco1)/C=N/NC(=O)c1ccncc1
Second: COc1cccc(NC(=O)c2ccccc2)c1
The inhibition of the first is higher: 52.5% for the first, 4.57% for the second.

Compared with `C/C(=N\Nc1nc(-c2ccccc2O)nc2ccccc12)c1ccccc1`, `COc1ccccc1N(CC(O)Cn1c2ccccc2c2ccccc21)S(=O)(=O)c1ccccc1` (configuration not stated) is higher in inhibition: 7.99% for the first, 31.5% for the second.

First: CC(C)CCC(C(=O)O)C(C)CC(=O)Nc1ccn(-c2ccccc2)n1 (configuration not stated)
Second: O=C(O)C1=NN(c2ccccc2)C(=O)CC1
The inhibition of the first is lower: -10% for the first, 1.61% for the second.

First: CSCCC(NC(=O)COc1ccccc1)C(=O)N(C)Cc1cccc(F)c1 (configuration not stated)
Second: CCN(CC)C(=O)COc1ccc2c(-c3ccccc3)cc(=O)oc2c1
The inhibition of the first is higher: 23.5% for the first, -10% for the second.

Going from `Cc1ccc(NC(=O)CN(C)C(=O)CSc2ccccc2F)cc1` to `CC(=O)Nc1ccc(NC(=O)CSc2nnc(-c3cc4ccccc4o3)n2C)cc1`, the inhibition falls from 1.97% to -4.95%.

First: COc1ccc(C(CNC(=O)c2c(C)nn(Cc3ccccc3)c2Cl)N2CCOCC2)cc1 (configuration not stated)
Second: COc1ccc(NC(=O)c2ccc(C(=O)c3ccccc3)o2)cc1
The inhibition of the first is higher: 11.7% for the first, -11.3% for the second.

First: COc1ccc(OCCC(=O)OCC(=O)NC2CCCCCCC2)cc1
Second: COc1ccc(OCCC(=O)OCC(=O)NC2CCCCC2)cc1
The inhibition of the first is higher: 42.5% for the first, 39.1% for the second.

Going from `O=C(COc1ccccc1)NCC(=O)NC1CCCCC1` to `CC(CNC(=O)CN1C(=O)C(=O)N(C2CCCC2)C1=O)c1ccccc1` (configuration not stated), the inhibition rises from 3.74% to 21.6%.

`CCOc1ccc(CCNC(=O)CCc2nnc3ccc(N4CCCCC4)nn23)cc1OCC` and `COc1ccc(CCNC(=O)C2CCCN2C(=O)Nc2ccc(Cl)cc2)cc1OC` (configuration not stated) are the same in inhibition: 20.8% for the first, 20.8% for the second.

First: Cc1cccc[n+]1C1C(c2ccccc2)C(C#N)=C(C(=C=[N-])C#N)NC1(O)C1CC1 (configuration not stated)
Second: NC(=NCCc1ccccc1)NS(=O)(=O)c1ccc2ccccc2c1
The inhibition of the first is lower: 17.4% for the first, 51.5% for the second.

Going from `COC(=O)c1ccc(CN2CCN(C3CCCCC3)C(CCO)C2)cc1` (configuration not stated) to `CCC(C)[C@H](NC(=O)[C@@H]1CSC2c3ccccc3C(=O)N21)C(=O)N1CCCCC1` (some centres not stated), the inhibition rises from -2.17% to 12.4%.

First: CCOC(=O)[C@@H]1[C@H]2COc3ccc(Br)cc3[C@H]2N2C(=O)N(c3ccc(C(F)(F)F)cc3)C(=O)[C@]12C
Second: COc1ccc(S(=O)(=O)Nc2cccc3c2O[C@H](CN(C)S(=O)(=O)c2ccc(Cl)cc2)[C@H](C)CN([C@H](C)CO)C3=O)cc1
The inhibition of the first is lower: 37.9% for the first, 51.4% for the second.

Going from `O=C(c1ccc(Br)s1)N1CCCC1` to `O=C(c1ccc(Cl)s1)N1CCCC1`, the inhibition falls from 46.3% to 31%.

First: COc1cc(C(=O)O)c2ccccc2n1
Second: COCC(C)n1c(SCC(=O)N2CCOCC2)nc2ccccc2c1=O (configuration not stated)
The inhibition of the first is lower: -12.4% for the first, 3.46% for the second.

Compared with `COc1cccc2nc3cc(C)c(C)cc3nc12`, `COc1cc(CNCCO)cc(Br)c1OCc1ccccc1` is lower in inhibition: 39.2% for the first, 28.5% for the second.

Going from `CCOc1cc(CNCCO)cc(Br)c1OCc1cccs1` to `CCOc1cc(CNCCO)cc(Br)c1OCc1ccccc1`, the inhibition rises from 73.5% to 75.9%.

First: COc1cc(CNCCO)cc(Br)c1OCc1ccccc1Cl
Second: COCCNC(=O)COc1coc(CN2CCN(Cc3ccccc3)CC2)cc1=O
The inhibition of the first is higher: 79% for the first, 0.19% for the second.

Going from `Cc1cccc(C(=O)NNC(=O)c2csc(N3CCOCC3)n2)c1C` to `CCOc1ccc2oc(C(=O)NNC(=O)c3csc(N4CCOCC4)n3)c(C)c2c1`, the inhibition rises from -2.47% to 75.8%.

First: CCN(N=Nc1cccc([N+](=O)[O-])c1)c1cccc([N+](=O)[O-])c1
Second: CC1(C)CC(=O)C(N=Nc2cccc([N+](=O)[O-])c2)=C(O)C1
The inhibition of the first is higher: -3.89% for the first, -5.61% for the second.

Compared with `O=C(O)c1ccc(-c2nnc(-c3ccc([N+](=O)[O-])cc3)o2)cc1`, `CC(=O)Nc1ccc(NC(=O)c2ccc(-c3ccc([N+](=O)[O-])cc3)o2)cc1` is higher in inhibition: -2.79% for the first, 28.3% for the second.

Compared with `Oc1ccc(-c2nnc(SCc3ccccc3)o2)cc1`, `O=C(CSc1nnc(-c2ccc(O)cc2)o1)Nc1ccccc1` is lower in inhibition: 77.5% for the first, 63.5% for the second.

Compared with `OCC#CCSc1nnc(-c2ccncc2)o1`, `CCSc1nnc(-c2ccncc2)o1` is lower in inhibition: 23.9% for the first, 0.24% for the second.

Compared with `Cc1ccc(C(=O)CSc2nnc(-c3ccccc3)o2)cc1`, `Cc1ccc(CSc2nnc(-c3cccc4ccccc34)o2)cc1` is lower in inhibition: 64.9% for the first, 14.4% for the second.

Compared with `COc1ccc(-c2nnc(SCC#CCO)o2)cc1OC`, `Cc1ccccc1-c1nnc(SCC#N)o1` is lower in inhibition: 45.7% for the first, 15.7% for the second.

Going from `O=C(CSc1nnc(-c2ccncc2)o1)c1cccc([N+](=O)[O-])c1` to `C=CCSc1nnc(-c2cccc3ccccc23)o1`, the inhibition falls from 70.5% to 5.5%.

Compared with `CC(=O)Nc1nccc(-c2cc(-c3ccccc3)no2)n1`, `Cc1ccccc1C(=O)NNC(=O)c1ccc2nc[nH]c2c1` is higher in inhibition: 2.66% for the first, 8.7% for the second.

Compared with `O=c1c2ccccc2ncn1-c1ccc(Cl)c(Cl)c1`, `O=C(N/N=C/c1c(O)n(-c2ccc(Cl)cn2)c(=O)c2ccccc12)C1CC1` is higher in inhibition: 1.67% for the first, 6.8% for the second.

Going from `COc1cc(Cl)cc(C=O)c1OCC(=O)O` to `COc1cccc(NC(=O)CNC(=O)c2ccc([N+](=O)[O-])cc2)c1`, the inhibition rises from 8.45% to 12.4%.

Going from `C#CCSc1nnc(-c2sc3ccccc3c2Cl)o1` to `C#CCSc1n[nH]c(=O)n1-c1cccc(C(F)(F)F)c1`, the inhibition falls from 71.8% to 3.27%.

Going from `O=C(CCNc1n[nH]c(=O)[nH]c1=O)N/N=C\c1cccc(OCc2ccccc2)c1` to `COc1cccc(NC(=O)CC(=O)c2ccc([N+](=O)[O-])cc2)c1`, the inhibition rises from 10.7% to 47%.

First: COc1ccc(CCNC(=O)c2ccc(-c3ccc([N+](=O)[O-])cc3)o2)cc1OC
Second: Cc1ccccc1NC(=O)c1ccc(Cn2cc([N+](=O)[O-])cn2)o1
The inhibition of the first is higher: 60.1% for the first, 46.5% for the second.

In the case of `Cc1cc(NC(=O)c2ccc(Cn3cc([N+](=O)[O-])cn3)o2)no1`, the inhibition is reported as 14.1%.
